Read-out in test [1]: urokinase plasminogen activator (uPA), PLAU (gene 5328)
The experiment in a line: BSK_KF3CT_uPA: BioMAP Diversity Plus: KF3CT Assay for urokinase plasminogen activator (uPA) Biomarker Activity (AID 2283075). The settings on record: primary human keratinocytes with fibroblasts; actives raise or lower the signal. Put shortly:
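Human keratinocyte plus foreskin fibroblast primary co-culture exposed to chemical for 24 h. uPA levels were quantified by ELISA, and activity was fitted bidirectionally against a DMSO negative-control baseline.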

Read-out in test [2]: CD40, CD40 (gene 958)
The test can be described thus: BSK_LPS_CD40: BioMAP Diversity Plus: LPS Assay for CD40 Biomarker Activity (AID 2283076). The settings on record: primary human HUVEC with PBMC; actives raise or lower the signal. Put shortly:
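ELISA readout of CD40 in HUVEC/PBMC co-culture (BSK_LPS system), 24 h post-dosing; bidirectional curve fit, DMSO baseline; parallel SRB total-protein staining for cytotoxicity.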

Read-out in test [3]: E-selectin (Homo sapiens) (UniProt P16581)
The test can be described thus: BSK_LPS_Eselectin: BioMAP Diversity Plus: LPS Assay for Eselectin Biomarker Activity (AID 2283077). The settings on record: primary human HUVEC with PBMC; actives raise or lower the signal. Put shortly:
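ELISA readout of E-selectin, 24 h post-dose, HUVEC + PBMC co-culture (LPS system). Gain or loss of signal vs DMSO baseline, bidirectional fit.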

Read-out in test [4]: Interleukin-8 (IL8), CXCL8 (gene 3576)
The test can be described thus: BSK_LPS_IL8: BioMAP Diversity Plus: LPS Assay for Interleukin-8 (IL8) Biomarker Activity (AID 2283078). The settings on record: primary human HUVEC with PBMC; actives raise or lower the signal. Put shortly:
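HUVEC + PBMC co-culture, LPS-activated; test chemicals dosed, IL-8 read by ELISA at 24 h. Bidirectional curve fit vs DMSO baseline (gain or loss of signal).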

Test [5] is described as follows: BSK_LPS_SRB: Viability Assessment in the BioMAP Diversity Plus: LPS Assay (AID 2283079).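 Note: total protein by sulforhodamine B absorbance as a cytotoxicity measure; measured one day after compound addition; fitted in both directions against DMSO so loss or gain of signal counts.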 Conditions: primary human HUVEC with PBMC. Put shortly: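 HUVEC + PBMC co-culture, LPS-stimulated; compound 24 h. 10% TCA fix, 0.1% SRB stain, A560. Bidirectional fit vs DMSO.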
Read-out in test [6]: Interleukin-1 alpha (IL1a), IL1A (gene 3552)
The test can be described thus: BSK_LPS_IL1a: BioMAP Diversity Plus: LPS Assay for Interleukin-1 alpha (IL1a) Biomarker Activity (AID 2283080). The settings on record: primary human HUVEC with PBMC; actives raise or lower the signal. Put shortly: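 HUVEC/PBMC co-culture, LPS system; 24 h after dosing; IL-1a by ELISA; gain or loss of signal fitted bidirectionally vs DMSO baseline.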

Read-out in test [7]: Monocyte Chemoattractant Protein-1 (MCP1), CCL2 (gene 6347)
The experiment in a line: BSK_LPS_MCP1: BioMAP Diversity Plus: LPS Assay for Monocyte Chemoattractant Protein-1 (MCP1) Biomarker Activity (AID 2283081).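 For AC50: secreted MCP-1 protein quantified by ELISA in culture supernatant.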 Conditions: primary human HUVEC with PBMC; actives raise or lower the signal. Put shortly:
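ELISA read-out of MCP-1 after 24 h chemical dosing of a human umbilical vein endothelial cell/peripheral blood mononuclear cell co-culture stimulated with LPS. Gain or loss of signal fitted relative to DMSO controls.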

A short description of test [8]: BSK_LPS_PGE2: BioMAP Diversity Plus: LPS Assay for Prostaglandin E2 (PGE2) Biomarker Activity (AID 2283082).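 For AC50: secreted prostaglandin E2 measured by ELISA in LPS-stimulated co-culture.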 The settings on record: primary human HUVEC with PBMC; actives raise or lower the signal. Put shortly:
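HUVEC plus human PBMC co-culture stimulated with LPS; secreted PGE2 quantified by ELISA 24 h after chemical dosing. Activity fitted bidirectionally against DMSO baseline; parallel SRB staining (0.1% SRB after 10% TCA fixation, 560 nm) flags overt cytotoxicity.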

Read-out in test [9]: Macrophage colony-stimulating factor (MCSF), CSF1 (gene 1435)
The test can be described thus: BSK_LPS_MCSF: BioMAP Diversity Plus: LPS Assay for Macrophage colony-stimulating factor (MCSF) Biomarker Activity (AID 2283083). The settings on record: primary human HUVEC with PBMC; actives raise or lower the signal. Put shortly:
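HUVEC + PBMC co-culture (human primary), 24 h post-dose; M-CSF by ELISA; gain/loss of signal fitted bidirectionally vs DMSO baseline.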

Read-out in test [10]: Tissue Factor, F3 (gene 2152)
The experiment in a line: BSK_LPS_TissueFactor: BioMAP Diversity Plus: LPS Assay for Tissue Factor Biomarker Activity (AID 2283084). Conditions: primary human HUVEC with PBMC; actives raise or lower the signal. Put shortly: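 HUVEC/PBMC co-culture, LPS-activated; CD142 ELISA read 24 h post-dose; bidirectional curve fit vs DMSO negative control.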

Read-out in test [11]: Tumor necrosis factor (Homo sapiens) (UniProt P01375)
The test can be described thus: BSK_LPS_TNFa: BioMAP Diversity Plus: LPS Assay for Tumour Necrosis Factor alpha (TNFa) Biomarker Activity (AID 2283085). Conditions: primary human HUVEC with PBMC; actives raise or lower the signal. Put shortly: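 Human umbilical vein endothelial cells co-cultured with PBMC and stimulated with LPS. TNFa was measured by ELISA 24 h after chemical dosing, fitted bidirectionally relative to DMSO.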

Read-out in test [12]: Vascular cell adhesion molecule 1 (VCAM1), VCAM1 (gene 7412)
The test can be described thus: BSK_LPS_VCAM1: BioMAP Diversity Plus: LPS Assay for Vascular cell adhesion molecule 1 (VCAM1) Biomarker Activity (AID 2283086). Conditions: primary human HUVEC with PBMC; actives raise or lower the signal. Put shortly:
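Human umbilical vein endothelial cells co-cultured with PBMC and stimulated with LPS; VCAM-1 measured by ELISA 24 h after dosing. Bidirectional curve fitting against DMSO baseline; cytotoxicity tracked in parallel by SRB total-protein staining.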

Read-out in the next test: CD38, CD38 (gene 952)
The experiment in a line: BSK_SAg_CD38: BioMAP Diversity Plus: SAg Assay for CD38 Biomarker Activity (AID 2283087). The settings on record: primary human HUVEC with PBMC; actives raise or lower the signal. Put shortly: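 Human HUVEC plus PBMC co-culture stimulated with superantigen; CD38 measured by ELISA 24 h after chemical dosing. Fluorescence read-out, bidirectional fit against DMSO; cytotoxicity tracked in parallel by SRB and Alamar Blue.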

Read-out in test [13]: CD40, CD40 (gene 958)
The experiment in a line: BSK_SAg_CD40: BioMAP Diversity Plus: SAg Assay for CD40 Biomarker Activity (AID 2283088). Conditions: primary human HUVEC with PBMC; actives raise or lower the signal. Put shortly: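 HUVEC/PBMC co-culture, 24 h post-dose; CD40 by ELISA, fluorescence intensity; bidirectional fit vs DMSO negative control.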

Read-out in another test: CD69, CD69 (gene 969)
The test can be described thus: BSK_SAg_CD69: BioMAP Diversity Plus: SAg Assay for CD69 Biomarker Activity (AID 2283089).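 For AC50: cell surface CD69 protein quantified by ELISA with fluorescence detection.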 Conditions: primary human HUVEC with PBMC; actives raise or lower the signal. Put shortly:
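Values derive from bidirectional fitting relative to DMSO vehicle. Cells: umbilical vein endothelium plus peripheral blood mononuclear cells, treated 24 h before fluorescent ELISA for CD69.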

Read-out in test [14]: Monocyte Chemoattractant Protein-1 (MCP1), CCL2 (gene 6347)
The test can be described thus: BSK_SAg_MCP1: BioMAP Diversity Plus: SAg Assay for Monocyte Chemoattractant Protein-1 (MCP1) Biomarker Activity (AID 2283090). The settings on record: primary human HUVEC with PBMC; actives raise or lower the signal. Put shortly:
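MCP-1 levels in the endothelial–PBMC SAg co-culture were quantified by ELISA at 24 h post-dosing; both increases and decreases versus DMSO scored. Cytotoxicity monitored by SRB total protein in parallel cultures.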

Read-out in test [15]: E-selectin (Homo sapiens) (UniProt P16581)
The test can be described thus: BSK_SAg_Eselectin: BioMAP Diversity Plus: SAg Assay for Eselectin Biomarker Activity (AID 2283091). Conditions: primary human HUVEC with PBMC; actives raise or lower the signal. Put shortly:
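E-selectin ELISA readout at 24 h post-dosing in human umbilical vein endothelial cell/PBMC co-culture; gain or loss of signal fitted relative to DMSO baseline.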

Read-out in test [16]: Monokine induced gamma interferon (MIG), CXCL9 (gene 4283)
The experiment in a line: BSK_SAg_MIG: BioMAP Diversity Plus: SAg Assay for Monokine induced gamma interferon (MIG) Biomarker Activity (AID 2283092). Conditions: primary human HUVEC with PBMC; actives raise or lower the signal. Put shortly: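 Values reflect bidirectional fitting of ELISA-measured MIG against DMSO vehicle, taken 24 h after dosing of a co-culture of human umbilical vein endothelial cells and peripheral blood mononuclear cells.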

Read-out in test [17]: C-C motif chemokine 2 (Homo sapiens) (UniProt P13500)
The experiment in a line: BSK_KF3CT_MCP1: BioMAP Diversity Plus: KF3CT Assay for Monocyte Chemoattractant Protein 1 (MCP1/CCL2) Biomarker Activity (AID 2283073). Conditions: primary human keratinocytes with fibroblasts; actives raise or lower the signal. Put shortly: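 KF3CT skin co-culture (keratinocytes/foreskin fibroblasts), 24 h post-dose; MCP-1 by ELISA; gain/loss of signal fit bidirectionally vs DMSO baseline.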

Active and inactive are the calls of the source. Rule for the calls: active = hit-call score of the fitted dose curve at least 0.9, where 1 is the maximum; inactive = score below 0.9.

Sequence of Tumor necrosis factor (Homo sapiens) (P01375 whole entry, looked up): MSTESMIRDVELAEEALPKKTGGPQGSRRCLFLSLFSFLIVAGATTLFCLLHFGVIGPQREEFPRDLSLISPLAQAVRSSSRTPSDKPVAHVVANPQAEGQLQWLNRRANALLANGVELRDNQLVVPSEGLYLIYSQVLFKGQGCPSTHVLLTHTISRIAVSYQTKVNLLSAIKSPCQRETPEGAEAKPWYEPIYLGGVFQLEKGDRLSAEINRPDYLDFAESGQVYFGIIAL
Sequence of E-selectin (Homo sapiens) (P16581 whole entry, looked up): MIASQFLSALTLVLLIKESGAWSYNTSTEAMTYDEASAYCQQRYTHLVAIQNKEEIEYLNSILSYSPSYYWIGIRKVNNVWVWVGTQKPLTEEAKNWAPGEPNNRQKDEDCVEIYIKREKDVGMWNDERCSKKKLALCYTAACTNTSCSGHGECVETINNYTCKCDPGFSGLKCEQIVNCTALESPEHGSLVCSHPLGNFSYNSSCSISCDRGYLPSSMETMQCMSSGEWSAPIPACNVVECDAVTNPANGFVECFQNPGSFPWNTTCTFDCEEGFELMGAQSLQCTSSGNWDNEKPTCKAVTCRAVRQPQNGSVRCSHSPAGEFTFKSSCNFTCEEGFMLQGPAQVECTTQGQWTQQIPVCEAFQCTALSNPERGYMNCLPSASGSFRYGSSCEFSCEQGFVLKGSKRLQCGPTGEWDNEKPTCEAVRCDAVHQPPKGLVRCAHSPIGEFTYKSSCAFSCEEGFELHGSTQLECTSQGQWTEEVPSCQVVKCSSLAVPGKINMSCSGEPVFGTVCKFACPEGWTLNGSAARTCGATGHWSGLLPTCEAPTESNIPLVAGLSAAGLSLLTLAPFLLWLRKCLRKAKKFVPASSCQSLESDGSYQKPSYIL

On to `O=C1OC2(c3cc(Br)c(O)c(Br)c3Oc3c2cc(Br)c(O)c3Br)c2c(Cl)c(Cl)c(Cl)c(Cl)c21`, for which the AC50 in [1] was 3.89 µM (active); with CD40, CD40 (gene 958) [2] it was 4.27 µM (active); in test [3] it was 5.71 µM (active); in [4], 13.2 µM (active); in test [5] it was 3.6 µM (active); in test [6] it was 3.73 µM (active). Besides, the AC50 in test [7] is 4.59 µM (active); in [8], 3.33 µM (active); in test [9], 5.42 µM (active); in test [10], 8.77 µM (active); in test [12], 5.55 µM (active); with CD38, CD38 (gene 952), 5.04 µM (active). Also, the AC50 with CD40, CD40 (gene 958) [13] was 6.57 µM (active); with CD69, CD69 (gene 969) it was 6.39 µM (active); in test [14], 5.24 µM (active); in test [15], 6.53 µM (active); in test [16], 23.1 µM (active). The outcome in test [11] was inactive.

In the case of `O=C1CCCCCCCCCCCCCCO1`, the AC50 in [17] is 12.5 µM (active); in test [8] it was 3.97 µM (active); in test [12], 23.5 µM (active); with CD69, CD69 (gene 969) it was 20 µM (active). For the same compound, the outcome in test [1] is “inactive”; with CD40, CD40 (gene 958) [2] it was “inactive”; in test [3], “inactive”; in test [4], “inactive”; in test [5], “inactive”; in test [6], “inactive”. The outcome in test [7] was “inactive”; in test [9] it was “inactive”; in test [10] it was “inactive”; in test [11], “inactive”; with CD38, CD38 (gene 952), “inactive”; with CD40, CD40 (gene 958) [13], “inactive”. The result in test [14], in test [15] and in test [16] was inactive.

Take `O=C(O)c1cn(C2CC2)c2cc(N3CCNCC3)c(F)cc2c1=O`: the outcome was “inactive” in test [17]; “inactive” in test [1]; “inactive” with CD40, CD40 (gene 958) [2]; “inactive” in [3]; “inactive” in test [4]; “inactive” in test [5]. The result in test [6], in test [7], in test [8], in test [10], in [11] and in [12] was inactive. The outcome was “inactive” in the test with CD38, CD38 (gene 952); “inactive” in the test with CD40, CD40 (gene 958) [13]; “inactive” with CD69, CD69 (gene 969); “inactive” in [14]; “inactive” in test [15]; “inactive” in test [16].

As to `BrC1CCC(Br)C(Br)CCC(Br)C(Br)CCC1Br` (centres undefined), the result in test [17], in [3], in [4], in test [7], in [10] and in test [11] was inactive. Besides, the outcome was “inactive” in the test with CD69, CD69 (gene 969); “inactive” in test [14]; “inactive” in [15]; “inactive” in test [16]. Moreover, the AC50 was 4.69 µM (active) in [1]; 4.57 µM (active) with CD40, CD40 (gene 958) [2]; 4.63 µM (active) in [5]; 4.58 µM (active) in test [6]; 3.87 µM (active) in test [8]; 4.67 µM (active) in test [9]. In addition, the AC50 in [12] was 4.54 µM (active); in the test with CD38, CD38 (gene 952) it was 4.57 µM (active); in the test with CD40, CD40 (gene 958) [13], 4.59 µM (active).

Broadly, the AC50 is the concentration at which the activity in the assay is half-maximal.

The values are drawn from PubChem BioAssay (EPA / NIEHS).
